Screening results: PubChem BioAssay, several laboratories
PostGolgi yeast: growth inhibition of a yeast mutant, post-Golgi transport screen; post-Golgi transport phenotypic cell assay; inhibition, % at 10 µM; 98,000 tested, 0.9% active; AID 739;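 also: yeast cells grown in 1536-well plates; yeast grown about 18 h at 30C before absorbance read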
CYP2C19 inhib: human CYP2C19 inhibition. CYP2C19 Supersomes, luciferin-H EGE luminescence, 30 min. inhibition, % at 5 µM. 96,000 tested, 21% active. AID 778;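 active = CYP2C19 inhibition above a set limit at 5 µM in the primary screen, cut at about 50% in these data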;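 also: plate controls were negative control wells for no effect and 2.5 mM tranylcypromine positive control for full effect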
CYP2C9 act: CYP2C9 (human) activation; activation factor at 5 µM; AID 1024; recombinant CYP2C9, luciferin-H conversion, luminescence; active compounds read high; factor 1 = untreated enzyme, 0 = blocked; P11712; 96,000 tested, 1.4% active;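 active = activation factor of 2 or more for CYP2C9 at a 5 µM dose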;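 also: 0 = sulfaphenazole-blocked wells and 1 = vehicle-only wells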
Target sequence (P11712 whole entry, looked up): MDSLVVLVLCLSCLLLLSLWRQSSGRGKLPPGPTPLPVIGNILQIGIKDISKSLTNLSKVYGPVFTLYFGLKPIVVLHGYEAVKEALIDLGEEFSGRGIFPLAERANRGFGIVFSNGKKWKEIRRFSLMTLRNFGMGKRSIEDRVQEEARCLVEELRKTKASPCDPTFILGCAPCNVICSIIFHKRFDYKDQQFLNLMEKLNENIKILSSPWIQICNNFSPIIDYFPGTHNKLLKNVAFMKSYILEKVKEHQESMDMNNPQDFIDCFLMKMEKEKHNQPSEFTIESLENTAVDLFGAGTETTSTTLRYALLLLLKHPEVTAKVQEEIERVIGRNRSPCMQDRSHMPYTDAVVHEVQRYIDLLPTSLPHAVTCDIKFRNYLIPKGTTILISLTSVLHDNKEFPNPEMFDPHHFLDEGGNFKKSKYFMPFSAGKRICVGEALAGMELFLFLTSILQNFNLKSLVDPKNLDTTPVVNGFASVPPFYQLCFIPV
PostGolgi ctrl: growth of the yeast control strain, post-Golgi counter-screen; efflux-deficient yeast background strain, growth absorbance A615, 16 h; inhibition, % at 10 µM; 98,000 tested, 5% active; AID 738
CYP2C9 inhib: blocks human cytochrome P450 2C9. inhibition, % at 5 µM. P11712. CYP2C9 Supersomes, luciferin-H conversion, luminescence. 96,000 tested, 20% active;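 active = blocking of liver enzyme CYP2C9 beyond about 50% at 5 µM, limit read from the data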
CYP2C19 act: cytochrome P450 2C19 (human) activation; recombinant CYP2C19, luciferin-H EGE luminescence; active compounds read high; 0 = fully inhibited enzyme, 1 = untreated enzyme; activation factor at 5 µM; 96,000 tested, under 10 active;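 active = activation factor of at least 2 at 5 µM in the primary screen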;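 also: 0 = wells with 2.5 mM tranylcypromine and 1 = vehicle-only wells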
Starred values were filed as active, the others as inactive; . = no result given. Hits are enriched below; roughly 32% of the tested compounds scored in any of these assays. Rule as the data show it, unless noted: active = inhibition above about 30%; inactive = the rest.

SMILES | PostGolgi yeast | CYP2C19 inhib | CYP2C9 act | PostGolgi ctrl | CYP2C9 inhib | CYP2C19 act
CCOC(=O)N1CCN(C(=O)c2ccc(N(C)S(C)(=O)=O)cc2)CC1 | -3 | -5 | 1 | 15 | -4 | 1.1
O=C(N1CCOCC1)C1(c2ccccc2)CCCCC1 | -10 | 69* | 0.9 | 42* | 5 | 0.3
Cn1c(=O)c2c(nc(NCc3ccco3)n2CCc2ccccc2)n(C)c1=O | 24 | 11 | 0.6 | 0 | 36 | 0.9
CCc1ccc(CC2S/C(=C(\C#N)C(C)=O)NC2=O)cc1 (stereo not given) | 1 | 12 | 0.2 | 1 | 78* | 0.9
Cc1ccc(Cl)cc1NC(=O)Cn1cc2c(n1)CCCC2 | 6 | 22 | 0.8 | 27 | 20 | 0.8
Cc1cc(C)c(S(=O)(=O)NCCn2c(C)cc3ccccc32)c(C)c1 | -3 | 73* | 0.1 | 44* | 90* | 0.3
COc1ccc(S(=O)(=O)N2CCCC(C(=O)Nc3cccc(C(C)=O)c3)C2)cc1 (stereo not given) | 9 | 41 | 0.7 | -2 | 31 | 0.6
Cc1ccc2cc(C#N)c(N3CCCN(C(=O)C4CCCO4)CC3)nc2c1 (stereo not given) | 4 | 18 | 0.7 | 6 | 33 | 0.8
Cc1ccsc1C(=O)OC1CCOC1=O (stereo not given) | -5 | -7 | 2.3* | -7 | -127 | 1.1
COC(=O)C1C(=O)c2c([nH]c(C(=O)OCC3CCCO3)c2C)CC1C (stereo not given) | -7 | 12 | 0.5 | -2 | 54* | 0.9
Cc1cccc2c1NC(C)CC2C (stereo not given) | 2 | 1 | 0.9 | 16 | 6 | 1
COc1ccccc1-c1nc(-c2ccncc2)no1 | 0 | 89* | 0.8 | 9 | 23 | 0.1
CCOC(=O)c1ccc(NC(=O)CNC(=O)c2ccccc2)cc1 | -2 | 16 | 0.9 | -1 | 8 | 0.8
O=C(C1CCCN1S(=O)(=O)c1cccc2cccnc12)N1CCn2c1nc1ccccc12 (stereo not given) | 18 | 0 | 0.4 | 24 | 58* | 1
COc1ccccc1NC(=O)CCC(=O)Nc1ccccc1OC | 16 | 7 | 3.1* | 0 | -210 | 0.9
Cc1oc(-c2ccccc2F)nc1CS(=O)CC(=O)NCc1ccc2c(c1)OCO2 (stereo not given) | 10 | 62* | 0.5 | -6 | 53* | 0.4
CCOCC(=O)Nc1cccc(OC)c1 | 2 | . | . | 5 | . | .
O=C(Nc1nccs1)C1C2/C=C\CCCCC21 (stereo not given) | 16 | 1 | 0.8 | 5 | 18 | 1
CCNc1nc(NC(C)C)nc(N(C#N)Cc2ccccc2)n1 | -4 | 24 | 0.9 | 22 | 8 | 0.8
Cc1ccccc1-c1nc(CN2CCC(C(=O)NCc3cccnc3)CC2)c(C)o1 | -3 | 12 | 0.9 | 10 | 14 | 0.9
O=C(CSC1=NCCS1)Nc1ccc(S(=O)(=O)N2CCCCCC2)cc1 | -1 | 39 | 0.4 | 3 | 62* | 0.6
CC1(C)NC(=O)N(CC(O)CN2C(=O)CCC2=O)C1=O (stereo not given) | -20 | -8 | 1.2 | 15 | -22 | 1.1
COc1cccc2c(=O)n(CC(=O)NC3CCCCC3)ccc12 | -1 | 28 | 2.2* | 24 | -118 | 0.7
O=S(=O)(NCC1CCCO1)c1cc(Cl)ccc1Br (stereo not given) | -3 | 30 | 1.6 | 20 | -59 | 0.7
COc1ccc(OC)c(-c2cc(C(=O)N3CCN(c4ncccn4)CC3)c3ccccc3n2)c1 | 6 | 65* | 0.1 | 27 | 89* | 0.3
SMILES | PostGolgi yeast | CYP2C19 inhib | CYP2C9 act | PostGolgi ctrl | CYP2C9 inhib | CYP2C19 act
Cc1cccc(-n2nnc(C(=O)Nc3ccc(F)cc3)c2N)c1 | 1 | -6 | 2.7* | 11 | -166 | 1.1
CC(NC(=O)c1ccccc1NC(=O)c1ccco1)c1ccccc1 (stereo not given) | 2 | 36 | 0.3 | -2 | 70* | 0.6
CN1CCN(S(=O)(=O)c2ccc3c(c2)OCCO3)CC1 | -1 | 46 | 1.2 | 0 | -22 | 0.5
CCOc1ccccc1C1C(C(=O)Nc2ccccc2OC)=C(C)Nc2nc(CCCO)nn21 (stereo not given) | -4 | 37 | 0.7 | -1 | 25 | 0.6
COc1ccc(C)cc1NC(=O)CN1CCN(C/C=C/c2ccccc2)CC1 | 27 | 88* | 0.3 | 14 | 67* | 0.1
COc1ccc(OC)c2[nH]c(=O)c(CCNC(=O)C(C)C)cc12 | -5 | 15 | 1.2 | 7 | -16 | 0.8
CCN1CCN(Cc2ccc(OCc3ccccc3)cc2)CC1 | -13 | 12 | 0.9 | -2 | 11 | 0.9
CCn1c(COc2ccccc2C)nnc1SCC(=O)Nc1ccc2c(c1)OCCO2 | 15 | 0 | 1 | -9 | 1 | 1
Fc1ccc(NC(=S)NCc2ccccn2)cc1 | -2 | 13 | 1 | 6 | -2 | 0.9
COc1ccc(OC)c(-n2c(SCC(=O)Nc3cc(C)on3)nnc2-c2c[nH]c3ccccc23)c1 | -12 | 84* | 0.3 | 5 | 68* | 0.2
COc1cccc(-c2nn3c(-c4cccc(C)c4)nnc3s2)c1 | 1 | 89* | 0.2 | 44* | 76* | 0.1
Cc1ccc(C(=O)Nc2cnc3sc(C)nn3c2=O)cc1 | 8 | -16 | 1.1 | -6 | -11 | 1.2
Cc1nnc(SCCN2C(=O)c3ccccc3C2=O)[nH]c1=O | -3 | 0 | 0.9 | 6 | 12 | 1
COc1ccc(CNC(=O)C/C(C)=N/NC(=O)C(c2ccccc2)c2ccccc2)cc1 | 0 | 14 | 0.4 | 14 | 56* | 0.9
CC1(C)CC(=O)CC(C)(C)N1OC(=O)c1ccccn1 | 6 | 30 | 0.9 | 16 | 11 | 0.7
CSc1ccccc1NC(=O)CN(C)S(=O)(=O)c1ccc(F)cc1 | 18 | 41 | 3.6* | 7 | -265 | 0.6
COc1cc(-c2c(C#N)c(N)nc3c2c(C)nn3-c2ccc(C)c(C)c2)cc(OC)c1OC | 16 | 6 | 0.7 | 20 | 26 | 0.9
COc1ccc(S(=O)(=O)Nc2ccc(F)c(F)c2)cc1Cl | 11 | 61* | 0.7 | 9 | 34 | 0.4
O=C(COC(=O)CSCC(=O)N1CCCCC1)Nc1ccc(Cl)cc1 | -3 | 31 | 0.6 | 36* | 40 | 0.7
O=C(Cc1ccccc1)N1CCCC(c2nc(-c3ccc(S(=O)(=O)N4CCCC4)cc3)no2)C1 (stereo not given) | -9 | 38 | 0.3 | 3 | 73* | 0.6
N#Cc1cccc(NC(=O)N2CCC(c3nc4c(nnn4Cc4cccc(Cl)c4)c(=O)[nH]3)CC2)c1 | 11 | -18 | 1.2 | 8 | -18 | 1.2
CSc1nc(-c2ccco2)nn1S(=O)(=O)c1ccccc1 | -12 | 83* | 2.1* | 6 | -115 | 0.2
FC(F)(F)c1cc(-c2ccccc2)nc(-n2cncn2)n1 | 0 | -8 | 1 | 2 | 5 | 1.1
CCCN(CCC)S(=O)(=O)c1cc(Br)cc2c1N(C(=O)CC)CC2 | -1 | 9 | 0.6 | 19 | 42 | 0.9
